Results published in PubChem BioAssay (NCATS).
Records with an inconclusive call do not appear. Activity calls are given as the source filed them. Calls come from the whole dose curve; as a rule, active = well fitted curve in the direction sought with a large enough effect; inconclusive = small, poorly fitted or top-dose-only effect, or another doubt; inactive = no such curve, though single readings can be large; an effect the other way counts as inactive or inconclusive.

Key:
[1] = qHTS Screen of the MIPE 4.0 Collection Against Ewings Sarcoma (RDES) (AID 1259252); note: nearly all actives have a fitted effect of over 35% in size; note: potency is the fitted concentration of half-maximal effect
Method in brief: (§1)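 Log-phase cells in RPMI with 5% FBS attached for 4 h, then received compounds as a titration for 48 h at 37C, 5% CO2. Viability was read by CellTiter-Glo luminescence and normalized to DMSO and no-cell wells.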

[2] = qHTS Screen of the MIPE 4.0 Collection Against Ewings Sarcoma (TC71) (AID 1259253); note: nearly all actives have a fitted effect of over 40% in size; note: potency is the fitted concentration of half-maximal effect
Method in brief: as §1

[3] = qHTS Screen of the MIPE 4.0 Collection Against Ewings Sarcoma (EW8) (AID 1259255); note: nearly all actives have a fitted effect of over 35% in size; note: potency is the fitted concentration of half-maximal effect
Method in brief: as §1

[4] = qHTS assay to identify small molecule inhibitors of chordoma cells - UCH-1 (AID 1259355); note: nearly all actives have a fitted effect of over 55% in size
Method in brief: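 Screening used approved and investigational drugs in 15-point titration against 800 seeded cells per well. A fixed combination of auranofin with camptothecin, doxorubicin, rubitecan and topotecan followed compound addition, and growth was scored by CellTiter-Glo after 48hr.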

[5] = qHTS assay to identify small molecule inhibitors of chordoma cells - UCH-2 (AID 1259356); note: series mostly up to about 46 µM
[6] = qHTS Screen of the MIPE 4.0 Collection Against Ewings Sarcoma (TC32) (AID 1259256); note: nearly all actives have a fitted effect of over 45% in size; note: potency is the fitted concentration of half-maximal effect
Method in brief: as §1

[7] = Identifying Small Molecule Inhibitors of Pancreatic Cancer Stem Cells (SN12C, Adherent) (AID 1259358);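 note: cell survival measured after 48 h of compound exposure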; note: potency is the fitted concentration of half-maximal effect
From the text: Progenitor-like cancer cells, often referred to as cancer stem cells (CSC), are believed to be the drivers of therapeutic resistance and rapid recurrence. CSCs are postulated to reside in specific niches characterized by low oxygen tension, limited nutrient supply, and high redox load. Selectively targeting CSC, alone or in combination with cytotoxic agents, as a means to produce durable remissions is an appealing concept. Modeling these cells in in vitro setting is an important step in finding new therapies and/or targets. Multiple reports highlight that forcing cells in culture into 3-dimensionaly architectures (spheroids) re-establishes key progenitor-like transcriptional signatures. Pancreatic cancer is among the diseases with the most dismal outlook which is driven, largely, by recurance following front-line therapies. […] In hopes of deriving new insight into the targeting of these pancreatic CSCs we examined three established pancreatic cancer cell lines in cytotoxicity assays versus a collection of approved and investigational drugs. Importantly, we screened these lines as traditional monolayer (2D) and spheroid (3D) formats to gain an appreciation of agents with differential activity.
Multicellular tumor spheroids from Panc1, MiaPaCa-2, and the primary low-passage tissue culture line SB.06 were seeded in stem cell media (SCM) in nonadherent 6-well plates coated with hydrogel (Corning Life Sciences, Chelmsford, Mass) and pancreatic spheres generated for 14 days before screening. Cells were seeded into 1536-well solid-bottom white tissue culture treated Greiner Bio One Plates (789173-F) using a MultiDrop Combi (Thermofisher Scientific) dispenser and a small sterile cassette. One column was media alone to be used as a :"no cells" control. The plates were then covered with sterilized stainless steel gasketed lids from Kalypsys. After allowing cells to attach for 4 hours, 23 nL of test compound or control (negative control DMSO and positive control 9.2 uM Bortezomib-final) were added from a 1536-well polypropylene compound source plate to each well using a 1536 head pin tool from Kalypsys. Cells were then incubated for 48 hours at 37C, 95% relative humidity and 5% CO2. After 48 hours, plates were removed from the incubator and 3 uL of CellTiter-Glo (Promega) was added using an Aurora Flying Reagent Dispenser Bioraptor. Plates were incubated at room temperature for 10 minutes prior to reading the luminescence on the Viewlux (PerkinElmer). The relative luciferase units are used to calculate the percent activity using the activity of DMSO in the cells and no cells columns for normalization of no inhibition and full inhibition respectively.

[8] = Identifying Small Molecule Inhibitors of Pancreatic Cancer Stem Cells (SN12C, Spheroid) (AID 1259360); conditions: Potency: SN12C spheroid viability; note: potency is the fitted concentration of half-maximal effect
Method in brief: (§2)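 Spheroids grown 14 days in stem cell media on hydrogel-coated nonadherent plates; 2D lines seeded directly. Compounds added after 4 h attachment, 48 h at 37C, 5% CO2; CellTiter-Glo luminescence normalized to DMSO (no inhibition) and no-cell wells (full inhibition).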

[9] = Identifying Small Molecule Inhibitors of Pancreatic Cancer Stem Cells (A2780, Spheroid) (AID 1259357); conditions: Potency: A2780 spheroid viability;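 note: spheroids pre-formed over 14 days in stem cell medium on hydrogel; potency is the fitted concentration of half-maximal effect; compound exposure lasted 48 h before the ATP luminescence read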
Method in brief: as §2

Measured: Potency

N=C(N)c1ccc(OCCCCCOc2ccc(C(=N)N)cc2)cc1
active: [1] 18.7 µM | [2] 8.33 µM | [3] 14.8 µM
inactive: [4] | [5]

CC(C)C[C@H](NC(=O)[C@H](CCc1ccccc1)NC(=O)CN1CCOCC1)C(=O)N[C@@H](Cc1ccccc1)C(=O)N[C@@H](CC(C)C)C(=O)[C@@]1(C)CO1
active: [1] 0.0187 µM | [2] 0.0372 µM | [3] 0.0132 µM | [6] 0.0148 µM | [7] 0.0372 µM | [8] 0.0372 µM

Cn1nnc2c(C(N)=O)ncn2c1=O
inactive: [1] | [2] | [3] | [6] | [5]

CCOc1cc(N)c(Cl)cc1C(=O)NCC1CN(Cc2ccc(F)cc2)CCO1 (centres undefined)
inactive: [1] | [2] | [3] | [6] | [5]

CN(C)CCc1c[nH]c2ccc(C[C@H]3COC(=O)N3)cc12
inactive: [1] | [2] | [3] | [6] | [5]

NC(N)=NC(N)=NCCc1ccccc1
active: [1] 11.8 µM | [2] 18.7 µM | [3] 16.6 µM
inactive: [4] | [5]

NC1(c2ccc(-c3nc4ccn5c(=O)[nH]nc5c4cc3-c3ccccc3)cc2)CCC1
active: [1] 23.5 µM | [2] 20.9 µM | [3] 4.69 µM | [6] 13.2 µM | [7] 26.4 µM | [8] 23.5 µM

CC1(C)[C@H](C(=O)O)N2C(=O)C[C@H]2S1(=O)=O
inactive: [1] | [3] | [6]

COC(=O)Nc1nc2ccc(Sc3ccccc3)cc2[nH]1
active: [1] 1.66 µM | [2] 1.66 µM | [3] 1.32 µM | [6] 1.18 µM
inactive: [5]

NC(=O)c1ccc2[nH]ccc2c1
inactive: [1] | [3] | [6]

CC[C@H](C)C(=O)O[C@H]1C[C@@H](C)C=C2C=C[C@H](C)[C@H](CC[C@@H]3C[C@@H](O)CC(=O)O3)[C@H]21
active: [1] 18.7 µM | [2] 14.8 µM | [6] 7.43 µM
inactive: [5]

Cc1c(-c2ccc(O)cc2)n(Cc2ccc(OCCN3CCCCCC3)cc2)c2ccc(O)cc12
inactive: [1] | [2] | [3] | [6] | [7] | [8]

CNCC[C@H](Oc1cccc2ccccc12)c1cccs1
active: [1] 2.35 µM | [2] 2.64 µM | [3] 7.43 µM | [6] 5.26 µM
inactive: [5]

CNC(=O)c1cc(Oc2ccc(NC(=O)Nc3ccc(Cl)c(C(F)(F)F)c3)cc2)ccn1
active: [1] 1.18 µM | [2] 2.35 µM | [3] 18.7 µM | [9] 20.9 µM | [7] 20.9 µM | [8] 18.7 µM
